Results on 8 molecules are retold here after PubChem BioAssay (EPA / NIEHS).

Records with an inconclusive call do not appear. Calls of active or inactive are those of the source. The calls were made as follows, unless noted: active = hit-call score of the fitted dose curve at least 0.9, where 1 is the maximum; inactive = score below 0.9.

Test [1] can be described thus: ATG_NFI_CIS: Attagene CIS-FACTORIAL HepG2 Assay for human Nuclear Factor I (NFI) (AID 2282989). The note with it: HepG2 cis-regulatory reporter, NFI response element transcription; actives raise or lower the signal. In a few lines:
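Reporter transcription driven by endogenous transcription factors in HepG2 cells; 24 h treatment. Quantitation by labelled RT-PCR fragments on capillary electrophoresis, gain- or loss-of-signal relative to DMSO.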

In test [2] the target is Myc proto-oncogene protein (Homo sapiens) (UniProt P01106). The experiment in a line: ATG_Myc_CIS: Attagene CIS-FACTORIAL HepG2 Assay for human Myelocytomatosis (Myc) Proto-Oncogene Transcription Factor (AID 2282990). As to conditions: HepG2, Attagene cis-reporter transcription factor activity; actives raise or lower the signal. In a few lines: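 DMSO-normalised, bidirectionally fitted reporter mRNA signal. HepG2 cells transfected with cis reporter constructs, treated 24 h; transcripts detected by RT-PCR, 6-FAM primer extension and CE.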

The nature of test [3]: ATG_NF_kB_CIS: Attagene CIS-FACTORIAL HepG2 Assay for human Nuclear Factor Kappa B (NF-kB) (AID 2282991). The note with it: HepG2 Attagene cis-factorial NF-kB reporter mRNA; actives raise or lower the signal. In a few lines: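 Fluorescence of labelled RT-PCR products separated by capillary electrophoresis gives reporter mRNA levels from transfected HepG2 cells exposed 24 h; values are fitted in both directions relative to DMSO.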

The nature of test [4]: ATG_Oct_MLP_CIS: Attagene CIS-FACTORIAL HepG2 Assay for human Octamer-Binding Transcription Factor (Oct) (AID 2282993). The note with it: HepG2 Attagene cis-factorial Oct reporter, mRNA; actives raise or lower the signal. In outline: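 Transfected HepG2 cells, 24 h treatment. Reporter mRNA quantified by RT-PCR–capillary electrophoresis; bidirectional fitting against DMSO.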

Test [5] concerns the target Cellular tumor antigen p53 (Homo sapiens) (UniProt P04637). The experiment in a line: ATG_p53_CIS: Attagene CIS-FACTORIAL HepG2 Assay for human p53 Transcription Factor (AID 2282994). As to conditions: HepG2 p53 cis-element reporter, Attagene mRNA; actives raise or lower the signal. In outline: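 HepG2 cells transiently transfected with cis-regulated multiple reporter transcription units, dosed 24 h. Reporter mRNA measured by RT-PCR, 6-FAM primer extension, HpaI digestion and capillary electrophoresis; bidirectional fit relative to DMSO.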

Test [6] concerns the target human Peroxisome Proliferator-activated Receptor alpha (PPARa), PPARA (gene 5465) (UniProt Q07869). The experiment in a line: ATG_PPARa_TRANS: Attagene TRANS-FACTORIAL HepG2 Assay for human Peroxisome Proliferator-activated Receptor alpha (PPARa) (AID 2283001; active = hit-call score of the fitted dose curve at least 0.9, where 1 is the maximum;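 as to AC50: potency for gain of reporter signal over DMSO so agonist or activator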). In outline: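 HepG2 cells transiently transfected with multiplexed GAL4-UAS reporter units and chimeric NR-Gal4 constructs were dosed for 24 h. Reporter mRNA was measured by RT-PCR with fluorescent labelling and capillary electrophoresis; gain of signal fitted against DMSO.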

Test [7] addresses Nuclear receptor subfamily 1 group I member 2 (Homo sapiens) (UniProt O75469). Nature of the test: ATG_PXR_TRANS: Attagene TRANS-FACTORIAL HepG2 Assay for human Pregnane X Receptor (PXR) (AID 2283008; active = hit-call score of the fitted dose curve at least 0.9, where 1 is the maximum). In outline:
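HepG2 cells transiently transfected with GAL4-UAS reporter units and PXR-Gal4 chimera, exposed 24 h. Reporter mRNA quantified by RT-PCR, fluorescent labelling, HpaI digestion and capillary electrophoresis; gain of signal vs DMSO.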

Test [8] in a line: ATG_NRF2_ARE_CIS: Attagene CIS-FACTORIAL HepG2 Assay for human Nuclear Factor Erythroid 2 Related Factor 2 (NFR2) response to Antioxidant Response Elements (ARE) (AID 2282992). As to conditions: HepG2 Attagene ARE/NRF2 reporter, transcription factor activity; actives raise or lower the signal. In a few lines:
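HepG2 cells transiently transfected with multiplexed cis-element reporter constructs, 24 h after chemical dosing; reporter mRNA quantified by RT-PCR, fluorescent primer extension, HpaI digestion and capillary electrophoresis. Bidirectional fit relative to DMSO.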

In test [9] the target is human Peroxisome Proliferator-activated Receptor delta (PPARd), PPARD (gene 5467) (UniProt Q03181). The experiment in a line: ATG_PPARd_TRANS: Attagene TRANS-FACTORIAL HepG2 Assay for human Peroxisome Proliferator-activated Receptor delta (PPARd) (AID 2283002; active = hit-call score of the fitted dose curve at least 0.9, where 1 is the maximum). In outline: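 Measured quantity: GAL4-UAS reporter transcript induction in HepG2 after 24 h chemical dosing, with NR-Gal4 chimeras supplied by transient transfection. Detection by RT-PCR and capillary electrophoresis; upward fit against DMSO.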

Test [10] addresses human RAR-related Orphan Receptor beta (RORb), RORB (gene 6096) (UniProt Q92753). The experiment in a line: ATG_RORb_TRANS: Attagene TRANS-FACTORIAL HepG2 Assay for human RAR-related Orphan Receptor beta (RORb) (AID 2283010; active = hit-call score of the fitted dose curve at least 0.9, where 1 is the maximum). In outline: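 HepG2 cells were transiently transfected with multiplexed GAL4-UAS reporter units expressing chimeric nuclear receptor–GAL4 proteins, then dosed for 24 h. Reporter mRNA was quantified by RT-PCR with fluorescent labelling and capillary electrophoresis; gain of signal was fitted relative to DMSO.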

In test [11] the target is human RAR-related Orphan Receptor gamma (RORg), RORC (gene 6097) (UniProt P51449). The experiment in a line: ATG_RORg_TRANS: Attagene TRANS-FACTORIAL HepG2 Assay for human RAR-related Orphan Receptor gamma (RORg) (AID 2283011; active = hit-call score of the fitted dose curve at least 0.9, where 1 is the maximum). In a few lines:
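Transient MRTU transfection of HepG2 (TRANS format, exogenous NR-Gal4 chimera). 24 h dosing. Total RNA → oligo(dT) RT → PCR → 6-FAM labelling → HpaI cut → CE. Gain vs DMSO.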

The target of test [12] is human Retinoic Acid Receptor beta (RARb), RARB (gene 5915) (UniProt P10826). Nature of the test: ATG_RARb_TRANS: Attagene TRANS-FACTORIAL HepG2 Assay for human Retinoic Acid Receptor beta (AID 2283004; active = hit-call score of the fitted dose curve at least 0.9, where 1 is the maximum). In outline:
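Readout is reporter mRNA induction: RNA reverse-transcribed, PCR-amplified, FAM-labelled, HpaI-cut and resolved by capillary electrophoresis. Transiently transfected HepG2 cells carrying exogenous NR–Gal4 chimeras were dosed for 24 h; activity fitted upward relative to DMSO.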

The target of test [13] is Retinoic acid receptor alpha (Homo sapiens) (UniProt P10276). Nature of the test: ATG_RARa_TRANS: Attagene TRANS-FACTORIAL HepG2 Assay for human Retinoic Acid Receptor alpha (RARa) (AID 2283005; active = hit-call score of the fitted dose curve at least 0.9, where 1 is the maximum). In a few lines: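 HepG2 cells transiently transfected with multiple reporter units expressing chimeric RARα-GAL4 fusion, with GAL4-UAS-driven reporters. After 24 h compound exposure, reporter mRNA induction quantified by RT-PCR and capillary electrophoresis with fluorescent labeling; gain-of-signal fitted relative to DMSO control.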

Test [14] concerns the target Peroxisome proliferator-activated receptor gamma (Homo sapiens) (UniProt P37231). Nature of the test: ATG_PPARg_TRANS: Attagene TRANS-FACTORIAL HepG2 Assay for human Peroxisome Proliferator-activated Receptor-gamma (PPARg) (AID 2283007; active = hit-call score of the fitted dose curve at least 0.9, where 1 is the maximum). In outline: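 Twenty-four hours after chemical dosing of transiently transfected HepG2 cells, isolated RNA was converted to cDNA, reporter sequences amplified and 6-FAM-labelled, then HpaI-digested and analysed by capillary electrophoresis. Signal increase against DMSO was fitted.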

Sequence of Cellular tumor antigen p53 (Homo sapiens) (P04637 whole entry, looked up): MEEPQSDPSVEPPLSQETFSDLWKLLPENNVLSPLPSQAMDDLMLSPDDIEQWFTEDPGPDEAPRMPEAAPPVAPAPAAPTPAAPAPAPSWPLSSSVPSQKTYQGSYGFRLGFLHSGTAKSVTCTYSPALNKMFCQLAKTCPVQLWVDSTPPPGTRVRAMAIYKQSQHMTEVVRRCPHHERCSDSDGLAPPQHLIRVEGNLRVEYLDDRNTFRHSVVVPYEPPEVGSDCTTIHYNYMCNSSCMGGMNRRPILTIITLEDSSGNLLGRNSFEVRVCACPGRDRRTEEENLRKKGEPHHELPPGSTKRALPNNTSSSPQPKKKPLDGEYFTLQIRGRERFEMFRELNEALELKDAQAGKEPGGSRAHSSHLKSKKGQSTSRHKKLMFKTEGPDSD
Sequence of human Retinoic Acid Receptor beta (RARb), RARB (gene 5915) (P10826 whole entry, looked up, the tested form may be a part): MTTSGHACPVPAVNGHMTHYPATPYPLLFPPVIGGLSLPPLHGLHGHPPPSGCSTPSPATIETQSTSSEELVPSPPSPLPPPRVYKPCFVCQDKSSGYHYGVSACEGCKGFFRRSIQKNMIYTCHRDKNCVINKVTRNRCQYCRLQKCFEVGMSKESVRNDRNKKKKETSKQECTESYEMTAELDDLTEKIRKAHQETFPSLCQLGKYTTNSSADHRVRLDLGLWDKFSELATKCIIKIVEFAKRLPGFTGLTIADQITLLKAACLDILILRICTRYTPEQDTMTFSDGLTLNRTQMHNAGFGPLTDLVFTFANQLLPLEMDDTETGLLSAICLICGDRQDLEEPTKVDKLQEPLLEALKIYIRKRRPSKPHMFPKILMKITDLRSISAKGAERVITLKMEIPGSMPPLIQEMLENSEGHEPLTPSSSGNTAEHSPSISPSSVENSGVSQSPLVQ
Sequence of human RAR-related Orphan Receptor beta (RORb), RORB (gene 6096) (Q92753 whole entry, looked up, the tested form may be a part): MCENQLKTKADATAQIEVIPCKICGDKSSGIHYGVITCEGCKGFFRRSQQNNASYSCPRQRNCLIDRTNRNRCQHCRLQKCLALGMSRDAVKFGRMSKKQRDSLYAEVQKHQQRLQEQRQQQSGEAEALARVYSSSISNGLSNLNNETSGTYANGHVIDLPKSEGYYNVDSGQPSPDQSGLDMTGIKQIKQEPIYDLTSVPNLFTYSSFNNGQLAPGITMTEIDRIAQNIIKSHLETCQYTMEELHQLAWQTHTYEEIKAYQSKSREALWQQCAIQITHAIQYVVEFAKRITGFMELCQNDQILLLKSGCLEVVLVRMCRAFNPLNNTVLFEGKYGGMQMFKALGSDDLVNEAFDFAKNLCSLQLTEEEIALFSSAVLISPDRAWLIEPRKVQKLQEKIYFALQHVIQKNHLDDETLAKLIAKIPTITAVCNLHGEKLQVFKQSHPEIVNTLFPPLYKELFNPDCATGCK
Sequence of Myc proto-oncogene protein (Homo sapiens) (P01106 whole entry, looked up): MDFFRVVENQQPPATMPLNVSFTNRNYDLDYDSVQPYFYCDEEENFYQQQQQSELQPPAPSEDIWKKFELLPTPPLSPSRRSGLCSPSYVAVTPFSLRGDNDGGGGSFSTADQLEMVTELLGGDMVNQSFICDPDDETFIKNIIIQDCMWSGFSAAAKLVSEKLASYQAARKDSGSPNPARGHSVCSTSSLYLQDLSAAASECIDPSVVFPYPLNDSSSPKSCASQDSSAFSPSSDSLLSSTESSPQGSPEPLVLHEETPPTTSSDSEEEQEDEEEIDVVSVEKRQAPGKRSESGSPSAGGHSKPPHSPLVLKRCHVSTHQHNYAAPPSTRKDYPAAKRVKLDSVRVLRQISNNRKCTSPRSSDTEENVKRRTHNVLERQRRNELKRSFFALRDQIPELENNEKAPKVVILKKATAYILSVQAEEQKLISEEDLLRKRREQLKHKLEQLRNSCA
Sequence of Nuclear receptor subfamily 1 group I member 2 (Homo sapiens) (O75469 whole entry, looked up, the tested form may be a part): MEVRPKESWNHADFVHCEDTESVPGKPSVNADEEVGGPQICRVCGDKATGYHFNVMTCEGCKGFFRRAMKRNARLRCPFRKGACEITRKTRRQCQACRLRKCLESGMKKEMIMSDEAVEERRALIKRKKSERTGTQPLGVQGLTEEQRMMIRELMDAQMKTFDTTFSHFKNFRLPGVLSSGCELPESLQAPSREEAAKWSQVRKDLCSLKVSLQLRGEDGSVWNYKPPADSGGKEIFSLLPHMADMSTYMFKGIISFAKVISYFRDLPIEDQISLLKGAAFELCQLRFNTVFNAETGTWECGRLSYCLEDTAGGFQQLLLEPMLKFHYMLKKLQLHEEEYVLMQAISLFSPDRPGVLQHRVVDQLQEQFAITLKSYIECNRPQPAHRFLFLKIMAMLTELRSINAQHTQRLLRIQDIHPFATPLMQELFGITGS
Sequence of human Peroxisome Proliferator-activated Receptor alpha (PPARa), PPARA (gene 5465) (Q07869 whole entry, looked up, the tested form may be a part): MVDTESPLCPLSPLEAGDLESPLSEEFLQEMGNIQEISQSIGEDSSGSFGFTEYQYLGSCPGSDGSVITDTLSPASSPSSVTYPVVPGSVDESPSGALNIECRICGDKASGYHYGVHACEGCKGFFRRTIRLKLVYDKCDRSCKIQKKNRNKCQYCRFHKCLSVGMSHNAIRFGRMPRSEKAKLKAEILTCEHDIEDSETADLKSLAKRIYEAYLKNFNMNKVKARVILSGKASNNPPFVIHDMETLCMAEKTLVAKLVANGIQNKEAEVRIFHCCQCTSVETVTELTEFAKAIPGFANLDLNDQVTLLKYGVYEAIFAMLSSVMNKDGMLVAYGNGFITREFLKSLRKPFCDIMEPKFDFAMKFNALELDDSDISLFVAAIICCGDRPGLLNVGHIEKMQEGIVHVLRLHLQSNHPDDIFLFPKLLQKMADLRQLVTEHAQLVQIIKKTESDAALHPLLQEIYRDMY
Sequence of human RAR-related Orphan Receptor gamma (RORg), RORC (gene 6097) (P51449 whole entry, looked up, the tested form may be a part): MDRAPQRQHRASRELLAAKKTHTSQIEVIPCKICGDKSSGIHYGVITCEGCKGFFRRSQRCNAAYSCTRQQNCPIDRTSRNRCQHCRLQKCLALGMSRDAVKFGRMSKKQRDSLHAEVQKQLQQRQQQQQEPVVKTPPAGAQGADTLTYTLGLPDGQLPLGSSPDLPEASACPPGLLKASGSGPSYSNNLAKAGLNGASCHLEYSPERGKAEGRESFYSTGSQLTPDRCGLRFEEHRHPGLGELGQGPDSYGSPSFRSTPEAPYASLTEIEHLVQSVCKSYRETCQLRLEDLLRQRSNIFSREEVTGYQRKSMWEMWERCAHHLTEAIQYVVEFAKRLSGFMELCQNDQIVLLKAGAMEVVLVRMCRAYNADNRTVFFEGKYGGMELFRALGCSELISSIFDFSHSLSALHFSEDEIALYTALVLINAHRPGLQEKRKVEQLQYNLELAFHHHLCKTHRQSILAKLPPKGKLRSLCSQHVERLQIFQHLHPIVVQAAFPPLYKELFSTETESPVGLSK
Sequence of human Peroxisome Proliferator-activated Receptor delta (PPARd), PPARD (gene 5467) (Q03181 whole entry, looked up, the tested form may be a part): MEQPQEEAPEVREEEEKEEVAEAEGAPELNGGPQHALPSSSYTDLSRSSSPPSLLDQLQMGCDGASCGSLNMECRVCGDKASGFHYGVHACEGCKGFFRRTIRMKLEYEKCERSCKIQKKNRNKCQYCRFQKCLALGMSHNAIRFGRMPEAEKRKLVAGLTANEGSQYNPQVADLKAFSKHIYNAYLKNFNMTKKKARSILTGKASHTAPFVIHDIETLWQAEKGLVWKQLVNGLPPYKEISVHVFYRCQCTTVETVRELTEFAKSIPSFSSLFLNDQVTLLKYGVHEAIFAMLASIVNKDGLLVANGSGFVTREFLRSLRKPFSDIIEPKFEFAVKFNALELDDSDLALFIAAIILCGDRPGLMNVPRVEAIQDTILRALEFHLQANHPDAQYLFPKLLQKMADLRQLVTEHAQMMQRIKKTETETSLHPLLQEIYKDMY
Sequence of Peroxisome proliferator-activated receptor gamma (Homo sapiens) (P37231 whole entry, looked up): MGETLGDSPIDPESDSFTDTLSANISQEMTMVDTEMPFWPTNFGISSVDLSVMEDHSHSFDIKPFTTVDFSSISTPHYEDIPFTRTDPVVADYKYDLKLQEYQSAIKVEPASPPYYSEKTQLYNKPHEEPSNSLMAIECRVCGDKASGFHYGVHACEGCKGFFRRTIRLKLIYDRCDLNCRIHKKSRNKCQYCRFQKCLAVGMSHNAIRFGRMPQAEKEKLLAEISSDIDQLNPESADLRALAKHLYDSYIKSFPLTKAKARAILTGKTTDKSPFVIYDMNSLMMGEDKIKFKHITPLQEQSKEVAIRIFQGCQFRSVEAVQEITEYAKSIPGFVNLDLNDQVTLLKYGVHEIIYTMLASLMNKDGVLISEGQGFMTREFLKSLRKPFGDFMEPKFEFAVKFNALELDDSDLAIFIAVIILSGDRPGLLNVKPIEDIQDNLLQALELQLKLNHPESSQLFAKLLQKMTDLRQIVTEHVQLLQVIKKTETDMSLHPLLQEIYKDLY
Sequence of Retinoic acid receptor alpha (Homo sapiens) (P10276 whole entry, looked up, the tested form may be a part): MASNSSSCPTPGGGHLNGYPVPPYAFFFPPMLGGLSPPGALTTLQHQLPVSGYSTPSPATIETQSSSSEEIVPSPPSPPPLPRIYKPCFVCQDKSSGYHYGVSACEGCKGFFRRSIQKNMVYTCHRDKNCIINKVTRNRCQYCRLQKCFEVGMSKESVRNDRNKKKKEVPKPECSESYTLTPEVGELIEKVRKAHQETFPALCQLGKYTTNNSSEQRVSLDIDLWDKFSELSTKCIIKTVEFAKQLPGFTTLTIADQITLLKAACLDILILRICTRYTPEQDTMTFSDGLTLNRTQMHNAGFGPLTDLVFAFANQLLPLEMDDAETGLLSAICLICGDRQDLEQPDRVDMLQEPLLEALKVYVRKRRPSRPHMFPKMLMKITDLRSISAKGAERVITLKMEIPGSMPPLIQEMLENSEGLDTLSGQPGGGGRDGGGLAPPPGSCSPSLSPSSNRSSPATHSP

As to `O=C(O)c1cc2ccccc2nc1C(=O)O`, the molecule was called inactive in test [1], in [2], in [3], in test [4], in test [5] and in [6]. Moreover, in test [7], the molecule was classed as inactive.

Consider `CCC(C)C=O` (centres undefined), for which the call in test [1], in test [2], in test [3], in test [8], in [5] and in test [9] was inactive. Besides, the molecule was called inactive in test [7], in test [10] and in test [11].

Regarding `COC(F)(F)C(F)(C(F)(F)F)C(F)(F)F`, the molecule was classed as inactive in test [1], in [2], in test [3], in test [4], in [5] and in test [6]. The molecule was classed as inactive in test [12] and in test [10].

Turning to `CC(C)c1ccc(C#N)cc1`, the call in [1], in test [2], in [3], in [4], in [5] and in test [13] was inactive. The molecule was called inactive in test [7], in [10] and in test [11].

As to `[Cl][Bi]([Cl])([c]1ccccc1)([c]1ccccc1)[c]1ccccc1`, the molecule was classed as inactive in test [1], in test [2] and in test [7]. The AC50 in [3] was 463 nM (active); in test [8] it was 999 nM (active); in test [5] it was 6070 nM (active); in test [6], 5110 nM (active); in [14], 1170 nM (active).

On to `CCCc1ccc(OC)cc1`, for which the molecule was called inactive in [1], in [2], in test [3], in [8], in test [4] and in test [12]. Further, the result in [7], in test [10] and in [11] was inactive.

On to `O=C1CCCC(=O)O1`, for which the outcome in test [1], in [2], in [3], in test [4], in [5] and in [6] was inactive. Besides, the result in [12], in [7], in test [10] and in [11] was inactive.

In the case of `COc1ccc(NC(C)=O)cc1N`, the outcome in [1], in test [2], in [3] and in [4] was inactive.
